Our source for the z-score and composite z-score values is PubChem BioAssay.

Calls of active or inactive are those of the source.

A short description of test [1]: optical density shifts of acrAB sulA E. coli – strain DRC41, OD650, 48 h, E. coli filamentation inducer project, primary screen (AID 1152).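 Further: E. coli MC1000 strain DRC41 lacking acrAB efflux pump and sulA.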 Conditions: higher = more signal, called active from +8 up or from −8 down.
Test [2] in a line: probe aLefty1 binding on compound microarray – biochemical, small-molecule microarray, 635/667 nm fluorescence, primary screen (AID 1153).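 Further: score merges spot fluorescence with signal-to-noise ratio from the scanned slide images.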 Conditions: higher = more signal.
Test [3] is described as follows: plasmodial surface anion channel blockers, osmotic lysis – cell-based, P. falciparum Indochina, OD700, 1 h, primary screen (AID 1154). Conditions: P. falciparum Indochina infected RBC osmotic lysis, higher = more signal, called active from +8 up or from −8 down.
A short description of test [4]: plasmodial surface anion channel blockers, osmotic lysis – cell-based, P. falciparum Indochina, OD700, 2 h, primary screen (AID 1155).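 Further: lysis reports solute entry through the parasite surface anion channel PSAC.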 To be noted: P. falciparum Indochina infected erythrocytes, higher = more signal, called active from +8 up or from −8 down.
Test [5] can be described thus: changes in parasitized red cell lysis, either direction – P. falciparum Indochina, OD700, 3 h, PSAC antagonist project, primary screen (AID 1156). Conditions: P. falciparum-infected erythrocytes, osmotic lysis, higher = more signal, called active from +8 up or from −8 down.
A short description of test [6]: plasmodial surface anion channel blockers, osmotic lysis – cell-based, P. falciparum Indochina, OD700, 18 h, primary screen (AID 1157). To be noted: P. falciparum Indochina infected erythrocytes, osmotic lysis OD700, 18 h; higher = more signal, called active from +8 up or from −8 down.
Test [7] in a line: S6 kinase pathway phospho-S6 level changes – cell-based, A549, cytoblot, luminescence, serum-stimulated, primary screen (AID 1158).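 Further: serum-stimulated A549 lung adenocarcinoma cells; signal is phosphorylated S6 detected by cytoblot immunostaining with HRP secondary.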 To be noted: 5 h, higher = more signal.
Test [8] concerns the target NADPH oxidase 2 (Homo sapiens) (UniProt P04839). Put plainly: compounds shifting NOX2 Amplex Red fluorescence – cell-based, HEK293-NOX2, PMA-stimulated, NOX inhibitor project, primary screen (AID 1159). Further: test concentration not given here. To be noted: 45 min, higher = more signal, called active from +8 up or from −8 down.
Test [9] deals with NADPH oxidase 4 (Homo sapiens) (UniProt Q9NPH5). Put plainly: compounds shifting NOX4 Amplex Red fluorescence – cell-based, HEK293-NOX4, tetracycline-induced, NOX inhibitor project, primary screen (AID 1160). To be noted: HEK293-NOX4, Amplex Red H2O2 fluorescence, 45 min; higher = more signal, called active from +8 up or from −8 down.
Sequence of NADPH oxidase 4 (Homo sapiens) (Q9NPH5 whole entry, looked up): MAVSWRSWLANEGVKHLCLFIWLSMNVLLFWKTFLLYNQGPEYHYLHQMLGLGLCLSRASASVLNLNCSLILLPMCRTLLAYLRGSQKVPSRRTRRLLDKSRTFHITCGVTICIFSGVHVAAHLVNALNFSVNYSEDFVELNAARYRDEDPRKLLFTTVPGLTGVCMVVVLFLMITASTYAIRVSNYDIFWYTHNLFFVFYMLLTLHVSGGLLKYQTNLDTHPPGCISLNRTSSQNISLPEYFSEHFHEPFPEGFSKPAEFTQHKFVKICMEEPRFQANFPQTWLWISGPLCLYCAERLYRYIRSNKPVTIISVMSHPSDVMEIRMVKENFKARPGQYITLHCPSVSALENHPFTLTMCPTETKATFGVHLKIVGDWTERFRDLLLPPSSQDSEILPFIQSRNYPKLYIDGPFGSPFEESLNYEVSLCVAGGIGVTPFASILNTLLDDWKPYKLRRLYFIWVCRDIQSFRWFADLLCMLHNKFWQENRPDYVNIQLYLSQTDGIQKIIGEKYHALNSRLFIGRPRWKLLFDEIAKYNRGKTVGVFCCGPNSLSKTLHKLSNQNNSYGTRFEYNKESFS
The target in test [10] is NADPH oxidase 5 (Homo sapiens) (UniProt Q96PH1). Nature of the test: compounds shifting NOX5 Amplex Red fluorescence – cell-based, HEK293-NOX5, NOX inhibitor project, primary screen (AID 1161). To be noted: HEK293-NOX5, ionomycin, 45 min, higher = more signal.
Sequence of NADPH oxidase 5 (Homo sapiens) (Q96PH1 whole entry, looked up): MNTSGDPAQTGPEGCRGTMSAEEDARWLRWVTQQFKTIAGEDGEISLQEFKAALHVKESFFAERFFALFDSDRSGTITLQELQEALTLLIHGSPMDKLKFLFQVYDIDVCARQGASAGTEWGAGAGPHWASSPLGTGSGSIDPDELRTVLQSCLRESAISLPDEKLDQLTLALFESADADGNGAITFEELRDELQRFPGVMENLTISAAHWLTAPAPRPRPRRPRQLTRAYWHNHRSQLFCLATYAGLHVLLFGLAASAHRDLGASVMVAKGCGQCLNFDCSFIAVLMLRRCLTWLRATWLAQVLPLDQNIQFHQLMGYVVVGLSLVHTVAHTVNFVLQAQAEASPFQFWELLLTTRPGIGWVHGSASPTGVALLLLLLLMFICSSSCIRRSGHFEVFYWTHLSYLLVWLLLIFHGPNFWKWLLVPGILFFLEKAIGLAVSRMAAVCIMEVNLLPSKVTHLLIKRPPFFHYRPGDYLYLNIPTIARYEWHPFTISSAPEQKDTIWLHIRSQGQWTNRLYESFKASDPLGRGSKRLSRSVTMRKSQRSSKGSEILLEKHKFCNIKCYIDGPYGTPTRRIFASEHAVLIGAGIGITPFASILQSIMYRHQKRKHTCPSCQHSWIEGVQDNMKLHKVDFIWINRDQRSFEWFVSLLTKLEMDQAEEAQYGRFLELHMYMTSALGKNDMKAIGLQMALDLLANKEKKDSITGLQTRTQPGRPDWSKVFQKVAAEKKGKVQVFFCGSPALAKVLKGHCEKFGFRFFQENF

Sequence of NADPH oxidase 2 (Homo sapiens) (P04839 whole entry, looked up): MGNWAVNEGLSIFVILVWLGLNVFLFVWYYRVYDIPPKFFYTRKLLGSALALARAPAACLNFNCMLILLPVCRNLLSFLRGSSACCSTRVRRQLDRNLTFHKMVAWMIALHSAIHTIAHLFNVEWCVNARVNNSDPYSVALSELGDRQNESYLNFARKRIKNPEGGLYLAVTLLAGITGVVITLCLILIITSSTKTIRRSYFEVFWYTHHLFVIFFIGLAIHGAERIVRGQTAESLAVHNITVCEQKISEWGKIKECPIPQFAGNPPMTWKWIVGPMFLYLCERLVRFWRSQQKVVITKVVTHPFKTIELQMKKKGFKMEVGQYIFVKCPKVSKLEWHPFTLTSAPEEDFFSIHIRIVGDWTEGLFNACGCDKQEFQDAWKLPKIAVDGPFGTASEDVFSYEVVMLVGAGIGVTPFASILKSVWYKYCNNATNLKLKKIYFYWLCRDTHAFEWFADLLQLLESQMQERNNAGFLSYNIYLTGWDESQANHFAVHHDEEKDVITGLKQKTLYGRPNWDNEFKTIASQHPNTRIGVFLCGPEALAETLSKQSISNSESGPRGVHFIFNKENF

On to `COCCOC(=O)N1C(=O)[C@@]2(c3cc(C#CC4=CCCCC4)ccc31)[C@H](C(=O)Nc1nc3ccccc3s1)[C@H]1C(=O)O[C@H](c3ccccc3)[C@H](c3ccccc3)N1[C@@H]2c1ccc(OCCO)cc1`, for which the z-score in [1] was -1.56 (inactive); in [3], 2.63 (inactive); in test [4], 1.23 (inactive); in test [5], -0.218 (inactive); in test [6], 1.59 (inactive); in test [7] it was -0.145. In addition, the z-score in [8] was 1.01 (inactive); in test [9] it was 0.101 (inactive); in test [10], 0.468. Moreover, the composite z-score in test [2] was -0.333.
Consider `O=C1O[C@@H](c2ccccc2)[C@@H](c2ccccc2)N2[C@@H](c3ccccc3OCCO)[C@]3(C(=O)Nc4ccc(C#CC5=CCCCC5)cc43)[C@@H](C(=O)Nc3nc4ccccc4s3)[C@H]12`, for which the z-score in test [1] is 0.36 (inactive); in test [3], 1.83 (inactive); in test [4] it was 1.9 (inactive); in [5], 1.37 (inactive); in [6], 1.83 (inactive); in test [7], 0.653. Also, the z-score in test [8] is 1.78 (inactive); in test [9], 0.387 (inactive); in test [10], 1.59. In test [2], this compound yielded a composite z-score of 0.293.
On to `C=CCNC(=O)[C@H]1[C@@H]2C(=O)O[C@@H](c3ccccc3)[C@@H](c3ccccc3)N2[C@@H](c2ccc(O)cc2)[C@]12C(=O)N(C(=O)OCCOC)c1ccc(C#CCNC(N)=O)cc12`, for which the z-score in test [1] is -0.929 (inactive); in test [3] it was 1.78 (inactive); in test [4], 0.441 (inactive); in [5], -0.627 (inactive); in test [6], 0.0898 (inactive); in test [7] it was -0.272. Moreover, the z-score is 1.28 (inactive) in [8], 0.291 (inactive) in test [9] and 0.383 in [10]. Also, in [2], the composite z-score worked out at 0.378.
As to `COC(=O)[C@@]1(Cc2ccccc2)[C@H]2c3cc(C(=O)N4CCCC4)n(Cc4nc5ccccc5[nH]4)c3C[C@H]2CN1C(=O)c1ccccc1`, the z-score in [1] is -1.31 (inactive); in [3], 3.2 (inactive); in test [4], 0.541 (inactive); in [5] it was 2.65 (inactive); in test [6] it was 0.959 (inactive); in [7], -0.25. In addition, the z-score was 0.311 (inactive) in test [8], -0.142 (inactive) in test [9] and -3 in test [10]. This compound yielded a composite z-score in test [2] of 1.06.
For `C=CCC(OC(C)=O)[C@@H]1[C@@H](N(Cc2ccc(-c3ccccc3)cc2)C(=O)Cc2ccc(F)cc2)c2cc(OCCCO)ccc2N1C(=O)c1ccc(-c2ccccc2)cc1` (stereo not given in full), the z-score in test [1] is 2.08 (inactive); in test [3], 0.66 (inactive); in test [4], -0.221 (inactive); in test [5], -0.567 (inactive); in test [6], -0.154 (inactive); in test [7], 1.26. The z-score is -1.49 (inactive) in test [8], 0.414 (inactive) in [9] and 0.263 in test [10]. Also, the composite z-score in test [2] is -0.0193.
For the compound `CN1C(=O)C2C=CC(C(O)c3ccc(I)cc3)N(N3CCCCC3)C2C1=O` (stereo not given), the z-score in [1] was -2.04 (inactive); in [3] it was 4.08 (inactive); in test [4], 0.399 (inactive); in test [5], 1.33 (inactive); in test [6], 0.701 (inactive); in test [7], -1.04. The results for the z-score in test [8], in test [9] and in [10] were -0.229 (inactive), -2.14 (inactive) and -1.63, respectively. Further, the composite z-score in test [2] worked out at 0.699.
`O=C1OCC=C[C@H]2OC34C=CCN(CCN5CCOCC5)C(=O)[C@H]3N(CCCO)C(=O)[C@@H]4[C@@H]12` (stereo not given in full): the z-score in test [1] was 0.109 (inactive); in test [3], 0.64 (inactive); in [4] it was -0.385 (inactive); in [5], 1.27 (inactive); in [6] it was -1.19 (inactive); in test [7] it was 1.08. In addition, the z-score in test [8] was 0.812 (inactive); in test [9] it was -1.16 (inactive); in test [10], 0.375. Moreover, the composite z-score in test [2] was -0.147.
Consider `O=C1OCCC/C=C\[C@H]2OC34C=CCN(Cn5nnc6ccccc65)C(=O)[C@H]3N(CCCCCCO)C(=O)[C@@H]4C12` (stereo not given in full), for which the z-score in [1] was 3.64 (inactive); in [3], 3.95 (inactive); in [4] it was -0.392 (inactive); in test [5], -0.193 (inactive); in test [6], -0.677 (inactive); in test [7] it was 2.58. The z-score in test [8] is 1.15 (inactive); in test [9], 0.377 (inactive); in test [10] it was 2.11. The compound also gave a composite z-score in test [2] of -0.481.
Regarding `C[N+](C)(C)CCCCNC(=O)[C@H]1C[C@H]2C(=O)N[C@@H](Cc3ccccc3)C(=O)N2[C@H]1c1ccc(O)cc1`, the z-score in test [1] is 0.274 (inactive); in test [3], 0.891 (inactive); in test [4] it was 0.0222 (inactive); in test [5], -0.271 (inactive); in test [6] it was 0.228 (inactive); in [7], 0.149. Moreover, the z-score was -2.12 (inactive) in [8], -1.27 (inactive) in test [9] and -2.42 in test [10]. Also, the composite z-score in test [2] is -0.142.
Turning to `COC(=O)c1c(CC[C@@H](CO)NC(=O)N2CCC[C@H]2Cn2cc(-c3ccccn3)nn2)oc(C(C)=O)c1C(=O)OC`, the z-score in [1] is 1.04 (inactive); in test [3] it was 1.58 (inactive); in test [4] it was -0.448 (inactive); in test [5], -0.315 (inactive); in [6], -0.741 (inactive); in [7], 0.882. For the same compound, the z-score in test [8] was -2.6 (inactive); in test [9] it was -1.44 (inactive); in test [10], -1.84. Besides, in [2], the composite z-score was -0.101.
Consider `COc1ccc(NN2C(C(O)c3ccc([N+](=O)[O-])cc3)C=CC3C(=O)N(C4CCCCC4)C(=O)C32)cc1` (stereo not given), for which the z-score in [1] was -0.256 (inactive); in test [3] it was 7.78 (inactive); in test [4], 1.11 (inactive); in [5] it was -0.187 (inactive); in test [6] it was 0.708 (inactive); in test [7], -0.126. Moreover, the z-score in test [8] was -1.03 (inactive); in test [9], -2.3 (inactive); in test [10], -0.48. In test [2], this compound had a composite z-score of 0.3.
As to `COc1ccc(CCNC(=O)[C@@H]2c3ccccc3C(=O)N(C3Cc4ccccc4C3)[C@H]2c2ccc(CO)cc2)cc1`, the z-score was -0.483 (inactive) in [1]; 6.43 (inactive) in test [3]; 0.65 (inactive) in test [4]; 0.474 (inactive) in [5]; 0.183 (inactive) in [6]; -0.484 in test [7]. Moreover, the z-score in test [8] is -3.31 (inactive); in test [9], -0.185 (inactive); in test [10] it was -3.47. In [2], the composite z-score is -0.0544.
